This is part of a sample that, as a whole, favours compounds with a hit. Of some 83,000 tested, about 20% had one in any assay.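 Testing used 96-well plates and a 48-hour single-concentration exposure. Example: -40 means 40% of the starting cells died.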 A number with no mark means an inactive call. The calls were made as follows: active = growth percent below 10; inactive = the rest.
Each compound was assayed on SW-620 colon (assay: NCI-60 one-dose screen, 48 h (100 = growth as untreated, 0 = no growth, -100 = all killed)). Details: 10 µM unless noted.
In the case of `Cn1c(C(N)=O)cc2c1-c1nc(NC3CCCCC3)ncc1CCC2`, the growth is reported as 89.7%. In the case of `CCOP(=O)(CCN1CCN(CCCCCOc2cc3c(cc2OC)C(=O)N2CCC[C@H]2C=N3)CC1)OCC`, the growth is reported as 63.5%. In the case of `O=C(NCCCN1CCN(CCCNC(=O)C2CCCCC2)CC1)C1CCCCC1`, the growth is reported as 95%. `COC(=O)c1cc(-c2cccs2)c(C#N)c(N)c1C#N` showed a growth of 102%. `COc1cc(NC(=O)CCl)ccc(=O)c1` showed a growth of 69.8%. With `C[C@]12CC[C@@H]3c4cc(O)c(O)cc4CC[C@H]3[C@@H]1CC[C@@H]2O` the growth was 30.7%. Work on `c1ccc([P+](CCC[P+](c2ccccc2)(c2ccccc2)c2ccccc2)(c2ccccc2)c2ccccc2)cc1` yielded a growth of 85.4%. With `CC(=O)c1cc(C(=O)c2ccc3c(c2)Sc2ccccc2N3)c2cc(C)ccn12` the growth was 22.4%.

Reference: PubChem BioAssay (NCI)
